# Reference: publication PMC7862700, “An all-to-all approach to the identification of sequence-specific readers for epigenetic DNA modifications on cytosine”
# What was measured:
# Test in all cases: DAPPL (digital affinity profiling via proximity ligation, sequencing); 10 mM Tris-HCl pH 7.5, 50 mM NaCl, 1 mM DTT, 4% glycerol, room temperature, 30 min; GST-TFs on glutathione beads, 16-mer random dsDNA library, 0.1% formaldehyde crosslink after washing; high values mean tight binding
# FLI1 = target: T1, FLI1 (Homo sapiens, UniProt Q01543 1-452); conditions: protein: recombinant; tags: N-terminal GST; dsDNA, one strand shown
# T1 sequence: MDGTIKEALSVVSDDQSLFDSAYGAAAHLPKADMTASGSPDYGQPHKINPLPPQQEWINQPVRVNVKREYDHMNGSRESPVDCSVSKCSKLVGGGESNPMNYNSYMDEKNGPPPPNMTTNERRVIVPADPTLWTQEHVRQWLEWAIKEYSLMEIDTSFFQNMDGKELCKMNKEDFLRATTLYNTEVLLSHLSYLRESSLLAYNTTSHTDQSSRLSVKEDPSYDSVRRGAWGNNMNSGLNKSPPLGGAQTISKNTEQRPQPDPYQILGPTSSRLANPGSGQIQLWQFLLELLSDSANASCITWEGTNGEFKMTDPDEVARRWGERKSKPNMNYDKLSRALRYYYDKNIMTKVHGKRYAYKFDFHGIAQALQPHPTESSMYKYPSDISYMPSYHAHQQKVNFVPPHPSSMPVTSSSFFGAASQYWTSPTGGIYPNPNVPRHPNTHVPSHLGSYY
# Summary of the method: (§1)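 A tag-only sample was pooled with DNA-barcoded human transcription factors that had been expressed in yeast as GST fusions and captured on glutathione beads. The pools were incubated for 30 min at room temperature with 200 nmole of a random double-stranded 16-mer DNA library in Tris/NaCl/DTT/glycerol buffer, then washed, crosslinked with 0.1% formaldehyde, proximity-ligated (BsaI/T4 ligase, 1 h, 37 °C), PCR-amplified and sequenced on an Illumina NextSeq500. Binding signal is each hexamer's read frequency for a factor divided by its frequency for the tag-only sample.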
# ELK1 = target: T2, ELK1 (Homo sapiens, UniProt P19419 1-428); conditions: protein: recombinant; tags: N-terminal GST; dsDNA, one strand shown
# T2 sequence: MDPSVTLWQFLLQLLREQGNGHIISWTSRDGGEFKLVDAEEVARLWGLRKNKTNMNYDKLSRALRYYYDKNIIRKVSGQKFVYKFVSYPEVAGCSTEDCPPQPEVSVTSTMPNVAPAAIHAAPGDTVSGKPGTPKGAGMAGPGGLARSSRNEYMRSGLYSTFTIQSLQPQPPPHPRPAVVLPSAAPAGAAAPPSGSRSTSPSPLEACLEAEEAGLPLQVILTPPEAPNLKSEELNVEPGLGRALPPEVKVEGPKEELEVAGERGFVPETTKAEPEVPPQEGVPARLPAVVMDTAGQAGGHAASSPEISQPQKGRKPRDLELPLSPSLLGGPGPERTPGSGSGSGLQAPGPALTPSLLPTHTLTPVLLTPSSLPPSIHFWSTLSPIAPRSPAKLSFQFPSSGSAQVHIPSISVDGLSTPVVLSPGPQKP
# Summary of the method: as §1
# GABPA = target: T3, GABPA (Homo sapiens, UniProt Q06546 1-454); conditions: protein: recombinant; tags: N-terminal GST; dsDNA, one strand shown
# T3 sequence: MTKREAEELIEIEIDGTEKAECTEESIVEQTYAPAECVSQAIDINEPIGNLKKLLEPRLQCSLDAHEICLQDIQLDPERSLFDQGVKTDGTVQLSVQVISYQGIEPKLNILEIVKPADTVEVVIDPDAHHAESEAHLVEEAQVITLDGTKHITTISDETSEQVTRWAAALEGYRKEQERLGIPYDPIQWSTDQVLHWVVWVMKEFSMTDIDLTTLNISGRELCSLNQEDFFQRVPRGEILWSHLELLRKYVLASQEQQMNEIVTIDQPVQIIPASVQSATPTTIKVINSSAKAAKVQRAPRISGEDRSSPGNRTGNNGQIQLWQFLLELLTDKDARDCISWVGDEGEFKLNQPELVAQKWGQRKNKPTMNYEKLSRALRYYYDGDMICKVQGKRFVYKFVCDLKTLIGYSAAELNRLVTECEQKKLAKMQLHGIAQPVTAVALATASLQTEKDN
# Summary of the method: as §1
# ERG = target: T4, ERG (Homo sapiens, UniProt P11308 1-479); conditions: protein: recombinant; tags: N-terminal GST; dsDNA, one strand shown
# T4 sequence: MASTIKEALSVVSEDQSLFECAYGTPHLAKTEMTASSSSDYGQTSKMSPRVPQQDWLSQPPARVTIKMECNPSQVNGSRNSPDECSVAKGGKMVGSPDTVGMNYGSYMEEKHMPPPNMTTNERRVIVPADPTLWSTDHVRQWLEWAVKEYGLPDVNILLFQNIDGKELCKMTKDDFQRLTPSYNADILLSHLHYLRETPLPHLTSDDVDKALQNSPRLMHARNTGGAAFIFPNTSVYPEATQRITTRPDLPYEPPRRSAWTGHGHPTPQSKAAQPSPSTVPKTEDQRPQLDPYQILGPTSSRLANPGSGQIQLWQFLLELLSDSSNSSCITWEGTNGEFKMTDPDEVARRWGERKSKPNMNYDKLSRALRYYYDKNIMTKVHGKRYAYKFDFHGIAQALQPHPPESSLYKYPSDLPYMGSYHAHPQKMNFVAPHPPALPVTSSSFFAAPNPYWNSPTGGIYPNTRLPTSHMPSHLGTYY
# Summary of the method: as §1
# ELF1 = ELF1 (Homo sapiens, UniProt P32519 1-619); conditions: protein: recombinant; tags: N-terminal GST; dsDNA, one strand shown
# Summary of the method: as §1
# EHF = target: T5, EHF (Homo sapiens, UniProt Q9NZC4 1-300); conditions: protein: recombinant; tags: N-terminal GST; dsDNA, one strand shown
# T5 sequence: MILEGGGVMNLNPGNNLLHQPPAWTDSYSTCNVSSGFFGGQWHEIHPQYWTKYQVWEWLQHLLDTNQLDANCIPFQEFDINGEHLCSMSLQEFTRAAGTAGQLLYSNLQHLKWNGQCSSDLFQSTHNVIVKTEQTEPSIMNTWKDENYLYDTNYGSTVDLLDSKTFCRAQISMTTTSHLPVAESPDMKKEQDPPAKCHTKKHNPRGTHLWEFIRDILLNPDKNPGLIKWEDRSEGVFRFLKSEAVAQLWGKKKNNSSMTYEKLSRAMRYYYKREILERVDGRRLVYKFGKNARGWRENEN
# Summary of the method: as §1
# SPI1 = SPI1 (Homo sapiens, UniProt P17947 1-270); conditions: protein: recombinant; tags: N-terminal GST; dsDNA, one strand shown
# Summary of the method: as §1
# SPIB = SPIB (Homo sapiens, UniProt Q01892 1-262); conditions: protein: recombinant; tags: N-terminal GST; dsDNA, one strand shown
# Summary of the method: as §1
# ELK3 = target: T6, ELK3 (Homo sapiens, UniProt P41970 1-407); conditions: protein: recombinant; tags: N-terminal GST; dsDNA, one strand shown
# T6 sequence: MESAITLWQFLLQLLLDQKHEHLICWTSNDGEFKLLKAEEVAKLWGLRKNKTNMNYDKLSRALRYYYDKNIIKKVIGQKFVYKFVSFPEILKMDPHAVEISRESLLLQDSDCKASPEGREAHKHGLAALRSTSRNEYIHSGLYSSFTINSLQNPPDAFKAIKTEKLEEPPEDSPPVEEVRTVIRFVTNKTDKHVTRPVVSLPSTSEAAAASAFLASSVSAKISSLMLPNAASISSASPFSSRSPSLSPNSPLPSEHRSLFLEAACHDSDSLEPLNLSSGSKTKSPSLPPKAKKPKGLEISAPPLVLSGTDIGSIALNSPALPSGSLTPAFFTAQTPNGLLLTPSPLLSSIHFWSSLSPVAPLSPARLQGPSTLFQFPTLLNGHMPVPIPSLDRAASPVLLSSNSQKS
# Summary of the method: as §1
# FEV = target: T7, FEV (Homo sapiens, UniProt Q99581 1-238); conditions: protein: recombinant; tags: N-terminal GST; dsDNA, one strand shown
# T7 sequence: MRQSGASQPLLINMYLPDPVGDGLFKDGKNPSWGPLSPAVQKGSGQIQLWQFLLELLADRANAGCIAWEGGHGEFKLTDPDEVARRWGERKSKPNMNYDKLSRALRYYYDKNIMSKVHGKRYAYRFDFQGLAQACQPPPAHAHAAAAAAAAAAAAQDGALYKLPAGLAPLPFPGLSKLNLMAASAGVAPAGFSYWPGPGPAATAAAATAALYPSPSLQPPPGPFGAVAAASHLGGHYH
# Summary of the method: as §1
# ETV5 = ETV5 (Homo sapiens, UniProt P41161 1-510); conditions: protein: recombinant; tags: N-terminal GST; dsDNA, one strand shown
# Summary of the method: as §1
# HSF1 = HSF1 (Homo sapiens, UniProt Q00613 1-529); conditions: protein: recombinant; tags: N-terminal GST; chain copies: 3; dsDNA, one strand shown
# Summary of the method: as §1
# SPIC = target: T8, SPIC (Homo sapiens, UniProt Q8N5J4 1-248); conditions: protein: recombinant; tags: N-terminal GST; dsDNA, one strand shown
# T8 sequence: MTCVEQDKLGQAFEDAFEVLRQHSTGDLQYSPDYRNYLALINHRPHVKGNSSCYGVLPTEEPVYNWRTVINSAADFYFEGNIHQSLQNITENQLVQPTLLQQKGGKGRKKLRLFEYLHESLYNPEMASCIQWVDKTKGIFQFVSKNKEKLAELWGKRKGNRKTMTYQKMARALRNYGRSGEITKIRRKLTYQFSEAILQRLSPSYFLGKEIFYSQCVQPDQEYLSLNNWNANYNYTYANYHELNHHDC
# Summary of the method: as §1
# ELF4 = ELF4 (Homo sapiens, UniProt Q99607 1-663); conditions: protein: recombinant; tags: N-terminal GST; dsDNA, one strand shown
# Summary of the method: as §1
# ELK4 = target: T9, ELK4 (Homo sapiens, UniProt P28324-2 1-405); conditions: protein: recombinant; tags: N-terminal GST; dsDNA, one strand shown
# T9 sequence: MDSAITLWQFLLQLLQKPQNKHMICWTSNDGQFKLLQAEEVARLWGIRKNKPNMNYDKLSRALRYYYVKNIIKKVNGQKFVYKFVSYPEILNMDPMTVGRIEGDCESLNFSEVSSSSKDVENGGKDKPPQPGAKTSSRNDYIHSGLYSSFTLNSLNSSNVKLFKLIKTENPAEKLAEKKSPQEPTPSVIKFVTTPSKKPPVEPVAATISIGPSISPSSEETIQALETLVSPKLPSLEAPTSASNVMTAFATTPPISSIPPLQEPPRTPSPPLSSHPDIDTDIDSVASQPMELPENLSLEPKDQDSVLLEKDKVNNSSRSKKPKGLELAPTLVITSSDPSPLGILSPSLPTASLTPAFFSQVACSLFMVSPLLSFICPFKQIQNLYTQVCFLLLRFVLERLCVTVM
# Summary of the method: as §1
# ETV2 = target: T10, ETV2 (Homo sapiens, UniProt O00321 1-342); conditions: protein: recombinant; tags: N-terminal GST; dsDNA, one strand shown
# T10 sequence: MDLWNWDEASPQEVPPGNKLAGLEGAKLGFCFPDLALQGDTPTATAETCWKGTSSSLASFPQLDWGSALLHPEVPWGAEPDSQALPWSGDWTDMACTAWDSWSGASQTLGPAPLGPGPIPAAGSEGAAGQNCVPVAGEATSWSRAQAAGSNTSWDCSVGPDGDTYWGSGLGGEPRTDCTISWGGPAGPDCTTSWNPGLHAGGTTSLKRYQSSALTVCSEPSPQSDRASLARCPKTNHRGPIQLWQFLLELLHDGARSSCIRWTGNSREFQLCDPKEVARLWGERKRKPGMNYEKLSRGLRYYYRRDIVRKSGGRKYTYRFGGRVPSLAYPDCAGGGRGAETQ
# Summary of the method: as §1
# ELF3 = target: T11, ELF3 (Homo sapiens, UniProt P78545 1-371); conditions: protein: recombinant; tags: N-terminal GST; dsDNA, one strand shown
# T11 sequence: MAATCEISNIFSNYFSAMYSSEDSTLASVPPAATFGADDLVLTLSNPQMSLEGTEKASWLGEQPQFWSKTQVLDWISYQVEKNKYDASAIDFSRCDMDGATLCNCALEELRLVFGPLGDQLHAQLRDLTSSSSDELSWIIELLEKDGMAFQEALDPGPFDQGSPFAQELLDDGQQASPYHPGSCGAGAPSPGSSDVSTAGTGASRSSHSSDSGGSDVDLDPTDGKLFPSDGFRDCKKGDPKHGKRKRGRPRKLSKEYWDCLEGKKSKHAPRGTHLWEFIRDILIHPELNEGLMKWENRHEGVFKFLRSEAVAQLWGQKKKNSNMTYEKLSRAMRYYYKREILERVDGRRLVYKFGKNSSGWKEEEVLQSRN
# Summary of the method: as §1
# CRX = CRX (Homo sapiens, UniProt O43186 1-299); conditions: protein: recombinant; tags: N-terminal GST; dsDNA, one strand shown
# Summary of the method: as §1
# ETV1 = ETV1 (Homo sapiens, UniProt P50549 1-477); conditions: protein: recombinant; tags: N-terminal GST; dsDNA, one strand shown
# Summary of the method: as §1
# ELF4, sequence (Q99607 whole entry): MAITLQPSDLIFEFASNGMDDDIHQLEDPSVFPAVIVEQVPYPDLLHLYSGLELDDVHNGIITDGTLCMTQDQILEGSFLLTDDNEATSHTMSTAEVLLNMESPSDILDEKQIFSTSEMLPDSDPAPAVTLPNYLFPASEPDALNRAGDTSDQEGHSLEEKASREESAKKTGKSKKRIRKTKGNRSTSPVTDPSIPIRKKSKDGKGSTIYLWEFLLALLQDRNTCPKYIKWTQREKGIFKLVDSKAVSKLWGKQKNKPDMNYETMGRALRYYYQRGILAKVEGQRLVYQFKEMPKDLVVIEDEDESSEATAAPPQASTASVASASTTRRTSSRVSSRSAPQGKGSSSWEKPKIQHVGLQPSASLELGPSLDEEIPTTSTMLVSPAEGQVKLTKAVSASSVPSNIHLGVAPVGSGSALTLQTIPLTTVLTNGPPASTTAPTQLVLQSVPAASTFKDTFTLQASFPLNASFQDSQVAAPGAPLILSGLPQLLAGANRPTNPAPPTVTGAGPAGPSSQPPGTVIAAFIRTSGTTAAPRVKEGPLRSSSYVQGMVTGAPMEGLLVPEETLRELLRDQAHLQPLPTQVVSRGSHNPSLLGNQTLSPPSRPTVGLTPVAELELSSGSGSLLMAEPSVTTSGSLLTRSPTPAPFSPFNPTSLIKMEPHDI
# ELF1, sequence (P32519 whole entry): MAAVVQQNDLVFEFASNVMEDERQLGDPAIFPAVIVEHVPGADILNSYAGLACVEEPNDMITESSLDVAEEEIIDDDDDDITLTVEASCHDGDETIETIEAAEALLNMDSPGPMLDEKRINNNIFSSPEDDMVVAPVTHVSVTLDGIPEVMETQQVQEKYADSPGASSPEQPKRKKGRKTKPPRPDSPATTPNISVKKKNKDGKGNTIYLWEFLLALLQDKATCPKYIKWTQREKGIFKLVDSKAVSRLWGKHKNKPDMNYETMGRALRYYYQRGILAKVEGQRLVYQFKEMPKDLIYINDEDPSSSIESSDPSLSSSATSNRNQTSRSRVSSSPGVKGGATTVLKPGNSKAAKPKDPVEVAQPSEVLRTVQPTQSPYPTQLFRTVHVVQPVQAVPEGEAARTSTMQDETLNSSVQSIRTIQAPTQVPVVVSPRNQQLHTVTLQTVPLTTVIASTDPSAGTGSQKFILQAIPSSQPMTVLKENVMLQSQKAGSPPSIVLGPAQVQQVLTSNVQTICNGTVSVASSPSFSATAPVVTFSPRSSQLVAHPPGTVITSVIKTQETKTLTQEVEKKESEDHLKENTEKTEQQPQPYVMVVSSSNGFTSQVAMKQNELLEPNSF
# CRX, sequence (O43186 whole entry): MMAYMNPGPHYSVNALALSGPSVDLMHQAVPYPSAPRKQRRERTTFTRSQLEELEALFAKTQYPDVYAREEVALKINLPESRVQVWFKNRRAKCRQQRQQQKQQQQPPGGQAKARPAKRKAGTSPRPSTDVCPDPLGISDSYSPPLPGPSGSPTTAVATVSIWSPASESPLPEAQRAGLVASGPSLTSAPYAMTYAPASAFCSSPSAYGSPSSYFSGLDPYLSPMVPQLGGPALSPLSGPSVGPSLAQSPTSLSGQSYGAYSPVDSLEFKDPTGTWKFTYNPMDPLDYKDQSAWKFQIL
# HSF1, sequence (Q00613 whole entry): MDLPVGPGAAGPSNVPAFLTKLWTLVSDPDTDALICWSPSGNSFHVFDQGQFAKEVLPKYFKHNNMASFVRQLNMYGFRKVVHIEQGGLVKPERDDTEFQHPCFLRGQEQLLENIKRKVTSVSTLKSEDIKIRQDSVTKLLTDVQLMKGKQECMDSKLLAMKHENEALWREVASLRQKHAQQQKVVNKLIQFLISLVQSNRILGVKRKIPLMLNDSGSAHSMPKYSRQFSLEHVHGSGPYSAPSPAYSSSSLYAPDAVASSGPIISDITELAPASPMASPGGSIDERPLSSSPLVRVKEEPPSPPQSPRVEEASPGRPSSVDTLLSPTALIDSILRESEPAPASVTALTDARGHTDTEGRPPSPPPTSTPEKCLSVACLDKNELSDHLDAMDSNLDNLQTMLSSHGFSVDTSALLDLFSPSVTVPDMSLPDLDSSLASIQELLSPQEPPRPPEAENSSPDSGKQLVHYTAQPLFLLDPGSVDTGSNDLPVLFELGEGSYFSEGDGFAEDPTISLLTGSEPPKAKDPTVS
# ETV1, sequence (P50549 whole entry): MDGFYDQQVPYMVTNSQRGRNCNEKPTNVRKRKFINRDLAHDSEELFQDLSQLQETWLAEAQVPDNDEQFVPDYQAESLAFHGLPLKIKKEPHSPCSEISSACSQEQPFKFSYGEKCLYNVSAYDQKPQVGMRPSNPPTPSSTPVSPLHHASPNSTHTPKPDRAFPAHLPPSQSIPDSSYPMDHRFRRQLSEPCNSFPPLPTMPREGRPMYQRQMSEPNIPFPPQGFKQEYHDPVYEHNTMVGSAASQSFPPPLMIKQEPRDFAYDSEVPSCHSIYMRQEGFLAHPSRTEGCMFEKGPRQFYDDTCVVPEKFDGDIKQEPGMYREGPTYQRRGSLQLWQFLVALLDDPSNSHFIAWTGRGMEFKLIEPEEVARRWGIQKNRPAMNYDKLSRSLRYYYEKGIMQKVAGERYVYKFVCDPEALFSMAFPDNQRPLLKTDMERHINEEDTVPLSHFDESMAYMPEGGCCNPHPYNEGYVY
# ETV5, sequence (P41161 whole entry): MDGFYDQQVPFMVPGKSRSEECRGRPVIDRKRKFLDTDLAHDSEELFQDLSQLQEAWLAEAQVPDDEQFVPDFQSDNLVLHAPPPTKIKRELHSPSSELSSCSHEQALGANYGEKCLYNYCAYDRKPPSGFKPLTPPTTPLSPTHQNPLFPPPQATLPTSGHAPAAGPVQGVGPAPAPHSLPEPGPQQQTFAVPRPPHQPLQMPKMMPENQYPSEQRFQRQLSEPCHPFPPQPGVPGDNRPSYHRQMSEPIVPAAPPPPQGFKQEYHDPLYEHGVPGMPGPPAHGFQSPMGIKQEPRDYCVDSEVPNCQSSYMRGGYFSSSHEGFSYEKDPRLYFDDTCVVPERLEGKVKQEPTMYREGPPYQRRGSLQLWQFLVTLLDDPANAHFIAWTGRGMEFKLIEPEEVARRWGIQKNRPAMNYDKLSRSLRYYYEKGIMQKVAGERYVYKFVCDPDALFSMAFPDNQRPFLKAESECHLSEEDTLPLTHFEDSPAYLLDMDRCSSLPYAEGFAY
# SPIB, sequence (Q01892 whole entry): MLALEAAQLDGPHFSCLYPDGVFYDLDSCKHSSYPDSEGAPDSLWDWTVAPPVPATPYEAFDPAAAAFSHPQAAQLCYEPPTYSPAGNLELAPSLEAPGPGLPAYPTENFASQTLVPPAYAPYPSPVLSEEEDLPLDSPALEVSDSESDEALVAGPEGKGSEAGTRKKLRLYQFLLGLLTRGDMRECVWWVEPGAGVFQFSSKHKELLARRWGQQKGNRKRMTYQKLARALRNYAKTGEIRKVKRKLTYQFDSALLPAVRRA
sequence,measurement,setting,value
GCCTTT,binding signal,FLI1,"1.33 fold enrichment (6-mer frequency, TF over GST control)"
same,binding signal,ELK1,"1.3 fold enrichment (6-mer frequency, TF over GST control)"
same,binding signal,GABPA,"1.32 fold enrichment (6-mer frequency, TF over GST control)"
same,binding signal,ERG,"1.2 fold enrichment (6-mer frequency, TF over GST control)"
same,binding signal,ELF1,"1.28 fold enrichment (6-mer frequency, TF over GST control)"
same,binding signal,EHF,"1.35 fold enrichment (6-mer frequency, TF over GST control)"
same,binding signal,SPI1,"1.49 fold enrichment (6-mer frequency, TF over GST control)"
same,binding signal,SPIB,"1.35 fold enrichment (6-mer frequency, TF over GST control)"
same,binding signal,ELK3,"1.27 fold enrichment (6-mer frequency, TF over GST control)"
same,binding signal,FEV,"1.41 fold enrichment (6-mer frequency, TF over GST control)"
same,binding signal,ETV5,"1.25 fold enrichment (6-mer frequency, TF over GST control)"
same,binding signal,HSF1,"1.24 fold enrichment (6-mer frequency, TF over GST control)"
same,binding signal,SPIC,"1.56 fold enrichment (6-mer frequency, TF over GST control)"
same,binding signal,ELF4,"1.36 fold enrichment (6-mer frequency, TF over GST control)"
same,binding signal,ELK4,"1.32 fold enrichment (6-mer frequency, TF over GST control)"
same,binding signal,ETV2,"1.53 fold enrichment (6-mer frequency, TF over GST control)"
same,binding signal,ELF3,"1.38 fold enrichment (6-mer frequency, TF over GST control)"
same,binding signal,CRX,"1.3 fold enrichment (6-mer frequency, TF over GST control)"
same,binding signal,ETV1,"1.34 fold enrichment (6-mer frequency, TF over GST control)"
